Source: PubChem
DT40 TDP1 no CPT: qHTS for Inhibitors of human tyrosyl-DNA phosphodiesterase 1 (TDP1): qHTS in cells in absence of CPT. DT40 Tdp1-/- hTDP1 cells, no CPT, ATP luminescence, 48 h. Potency, µM (series often up to 46.2 µM), inactives show at the highest dose activity change, negative = growth inhibition, actives largely listed as inhibitors. 420,000 compounds, 15% hits; further: potency means the concentration at half of the fitted maximal effect; nearly all actives have a fitted effect of over 55% in size
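Compound effects on proliferation are scored in DT40 Tdp1-/-;hTDP1 cells in the absence of CPT. ATP levels (CellTiter-Glo luminescence) are recorded after a ≥48 hr, 37 °C incubation.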
IL1B secr inh: inflammasome signaling inhibition, IL-1 beta readout. THP-1 LPS/ATP IL-1B secretion, AlphaLISA, 16 h; active compounds read low. activity change, % at 57.5 µM. 360,000 compounds, 4.7% hits. AID 743279; in the data active means activity change below about -50%; inconclusive means mostly about -30% to -49%
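Secreted IL-1B measured by AlphaLISA bead assay after 16 h compound exposure of THP-1 cells; compounds (final up to 57.5 uM) added 1 h before LPS (250 ng/mL) and ATP (1.25 mM) stimulation; lower signal means less secretion.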
HT1080NT lethal: kills 2HG-producing HT-1080-NT fibrosarcoma cells. HT-1080-NT fibrosarcoma viability, CellTiter-Glo ATP luminescence, 48 h. Potency, µM (titrated, usually from 46.1 µM), without a hit: top-dose activity, negative = less viability, most hits filed as cytotoxic. 360,000 compounds, 1.6% hits. AID 686970;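 further: NT is the 2HG producing partner of a matched IDH1 knockdown line; potency means the concentration at half of the fitted maximal effect; 0% = DMSO-treated cells and -100% = media-only wells without cells; nearly all actives have a fitted effect of over 55% in size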
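Toxicity toward the 2HG-producing NT line was scored as %Activity, normalised to DMSO and no-cell wells, from CellTiter-Glo luminescence after 48 hours' treatment.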
HT1080 IDH1KD tx: HT-1080 IDH1 knockdown cell toxicity (counter line). Potency, µM (titrated, usually from 46.1 µM), inactives show at the top dose activity, negative = toxicity, hits mostly cytotoxic. HT-1080 IDH1 knockdown viability, ATP luminescence, 48 h. 360,000 compounds, 2% hits;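 further: potency means the concentration at half of the fitted maximal effect; 0% = DMSO wells and -100% = cell-free medium wells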
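Cytotoxicity counter-line: IDH1KD HT-1080, 48 h, CellTiter-Glo. Curves classed by r2, magnitude and activity.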
TDP1 cell CPT: DT40-hTDP1 cell growth loss with CPT | chicken DT40 Tdp1-/-;hTDP1 cells + 20 nM CPT, ATP luminescence, 48 h | Potency, µM (series often up to 46.2 µM), for inactives: at the top dose activity change, negative = growth inhibition, usual class: inhibitors | 420,000 compounds, 12% hits | AID 686979; further: potency means the concentration at half of the fitted maximal effect; nearly all actives have a fitted effect of over 55% in size
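Cell growth measured by CellTiter-Glo luminescence after a minimum 48 h, 37 C compound exposure with 20 nM CPT in Tdp1-knockout DT40 cells stably expressing hTDP1, seeded 400/well; qHTS titration format.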
ALOX12 inh: ALOX12 (human) lipoxygenase inhibition | P18054 | purified 12hLO, xylenol orange hydroperoxide absorbance | Potency, µM (series often up to 108 µM), for inactives: top-dose activity change, negative = inhibition, usual class: inhibitors | 580,000 compounds, 1.1% hits | AID 1671190; further: potency means the concentration at half of the fitted maximal effect
Target sequence (P18054 whole entry, looked up): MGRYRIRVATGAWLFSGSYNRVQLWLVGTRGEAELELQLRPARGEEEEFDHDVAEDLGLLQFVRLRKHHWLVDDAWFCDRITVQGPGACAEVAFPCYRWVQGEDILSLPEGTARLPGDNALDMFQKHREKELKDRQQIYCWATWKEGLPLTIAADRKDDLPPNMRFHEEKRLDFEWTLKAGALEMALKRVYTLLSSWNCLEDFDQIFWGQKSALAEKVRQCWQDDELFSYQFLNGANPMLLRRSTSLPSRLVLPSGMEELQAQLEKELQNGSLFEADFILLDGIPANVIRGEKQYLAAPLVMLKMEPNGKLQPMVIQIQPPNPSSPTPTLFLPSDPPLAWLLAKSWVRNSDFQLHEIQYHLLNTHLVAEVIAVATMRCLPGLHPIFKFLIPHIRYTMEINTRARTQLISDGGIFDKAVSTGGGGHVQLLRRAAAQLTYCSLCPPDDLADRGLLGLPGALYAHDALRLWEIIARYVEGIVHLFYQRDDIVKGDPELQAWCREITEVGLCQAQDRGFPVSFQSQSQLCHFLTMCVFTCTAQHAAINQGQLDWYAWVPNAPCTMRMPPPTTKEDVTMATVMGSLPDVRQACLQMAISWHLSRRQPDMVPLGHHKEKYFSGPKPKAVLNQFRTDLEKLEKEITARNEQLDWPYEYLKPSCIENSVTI
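Purified human 12hLO at 150 nM in 25 mM Hepes, 0.01% Triton X-100, pH 7.0, preincubated 15 min at room temperature with compound. Reaction started with 40 uM arachidonic acid, 30 min at room temperature. Hydroperoxide measured by Fe-xylenol orange, 573/405 nm absorbance ratio.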
* hit, by the source's call; ? = inconclusive; · = not tested or not shown; ! = a repeat was not active; [ ] = dose if it differs, or a comment. Many of the other results were omitted from the sample, so hits are more common in it than they were. Unless noted, the call rests on the fitted dose curve; in most records, active means well fitted curve in the direction sought with a large enough effect; inconclusive means small, poorly fitted or top-dose-only effect, or another doubt; inactive means no such curve, though single readings can be large; an effect the other way counts as inactive or inconclusive. Unless noted, on the % scale 0 is the no-effect control and ±100 the full control effect.

SMILES	DT40 TDP1 no CPT	IL1B secr inh	HT1080NT lethal	HT1080 IDH1KD tx	TDP1 cell CPT	ALOX12 inh
O=C1CC(Nc2ccccc2)C(=O)N1c1ccc(N2CCOCC2)cc1 (stereo unspecified)	-3%	9	2%	3%	-18%	0%
C=CC(=O)Nc1cccc(N(C)c2ccnc(Nc3ccc(N4CCN(C)CC4)cc3)n2)c1	5.2µM*	-100*	-19%	?	?	·
CCO[C@@H]1OC(C(=O)N2CCN(Cc3ccc4c(c3)OCO4)CC2)=C[C@H](C2CC2)[C@H]1CCCO	?	-4	-2%	4%	?	-27%
CCc1ccc(NC(=O)CSc2nccn2-c2cccc(C)c2C)cc1	21µM*	·	·	·	23µM*	-3%
CC1(C(=O)NCCCNc2ncc(C(F)(F)F)cc2Cl)C=CCN1C(=O)c1ccccc1 (stereo unspecified)	?	-77*	8%	-3%	?	?
COc1ccc(N2CCN(c3oc(COc4ccccc4)nc3C#N)CC2)cc1	?	-17	7%	0%	?	-3%
CN(C)c1nc(N)nc(COc2ccccc2F)n1	·	·	·	·	·	2%
CN(C)CCNCc1ccco1	·	·	·	·	·	-23%
CC(CC(=O)Nc1ccc(F)c([N+](=O)[O-])c1)c1ccccc1 (stereo unspecified)	?	-29	7%	-7%	?	-7%
Cc1ccc(C)c(N2CCN(C3C(=O)Nc4ccccc4-n4nnnc43)CC2)c1 (stereo unspecified)	16µM*	28	?	16µM*	21µM*	-30%
O=C(NC1CCN(Cc2ccccc2)CC1)c1ccc(Cl)cc1Cl	?	-2	4%	3%	2%	3%
COC(=O)[C@]12CCCCC=C1N(Cc1cccc3ccccc13)C(=O)[C@H](CC(=O)N1CCCCC1)C2	23µM*	15	?	?	?	0%
COc1ccc(NC(=O)COc2ccc(C)nc2[N+](=O)[O-])cc1S(N)(=O)=O	?	-15	-4%	1%	9.2µM*	0%
C=CCn1c(-c2cccnc2)n[nH]c1=S	1%	10	10%	16%	0%	-22%
CC(C)(C)c1ccc(-n2ncc3c2CCCC3NC(=O)c2c[nH]c(=O)[nH]c2=O)cc1 (stereo unspecified)	·	·	·	·	·	16%
Cc1ccc(N(Cc2cccs2)C(=O)c2cccc(C)c2)cc1	·	·	·	·	·	1%
CCOC(=O)c1c2n(c3c(NCc4ccccc4)ncnc13)CCCC2	21µM*	-26	-21%	-19%	?	0%
Cc1ccc(C(=O)N2C3CCCC2CC(=O)C3)cc1	·	·	·	·	·	20%[176 µM]
CCCCCCSc1ccc(-c2nc3cc(C)ccn3c2NC2CCCCC2)cc1	12µM*	-70*!	0%	0%	18µM*	?
O=C(CN1C2=NCCCN2c2ccccc21)c1cccc(Br)c1	23µM*	-26	-27%	-24%	?	26%
COc1ccc(Br)cc1/C=C/C(=O)Nc1ccc(C)cc1	16µM*	-67*	-28%	?	16µM*	1%
COc1ccc(Nc2ccnc(Nc3ccc(OC)cc3)n2)cc1	2.6µM*	-99*	23µM*	21µM*	2.6µM*	3%
Cc1nc2ncccn2c1-c1csc(Nc2ccc(S(N)(=O)=O)cc2)n1	5%	-2	5%	10%	37%	-12%
O=C(NNC(=S)NC(=O)c1ccc(F)cc1)c1cccnc1	18µM*	22	-21%	-13%	?	-21%
CC(C)N(CCCNC(=O)c1nn(C)c2c1CS(=O)(=O)c1ccccc1-2)Cc1ccccc1	-3%	4	-5%	-3%	16µM*	12%
SMILES	DT40 TDP1 no CPT	IL1B secr inh	HT1080NT lethal	HT1080 IDH1KD tx	TDP1 cell CPT	ALOX12 inh
CCC(=O)Nc1cc2c(cc1OC)C(c1ncnn1CC)CC(=O)N2 (stereo unspecified)	·	·	·	·	·	21%
CO/N=C\CC(=O)Nc1ccc(Oc2ccccc2)cc1	1.3µM*	81	?	?	1.5µM*	-14%
CCCc1noc(CN2CCN(C(=O)N3CCCCC3)CC2)n1	·	·	·	·	·	2%
O=C(Nc1ccc(-c2cnc(C3CC3)o2)cc1)c1ccc(F)cc1	·	·	·	·	·	-5%
CN(C)C(C(=O)N1CCSCC1)c1ccc(F)cc1 (stereo unspecified)	·	·	·	·	·	37%
CCOC(=O)C1CCN(C(=O)C2CCCN(c3ncnc4c3nc3n4CCCCC3)C2)CC1 (stereo unspecified)	18µM*	-5	12%	6%	?	35%
COC(=O)C1(C)CCCC2(C)c3cc(OC)ccc3C(=O)C(Br)C12 (stereo unspecified)	6.5µM*	-23	-2%	-27%	12µM*	-26%
COc1ccc(CCNS(=O)(=O)c2ccc3c(c2)NC(=O)CCS3)cc1OC	?	24	-12%	?	12µM*	-12%
O=C(O)CCSC1CC(=O)N(c2ccccc2)C1=O (stereo unspecified)	10%	14	7%	10%	-7%	·
Cc1cccc(NC(=O)C2CCN(S(=O)(=O)c3c(C)c(C)cc(C)c3C)CC2)n1	16µM*	-89*	-25%	?	15µM*	-18%
COc1ccc(S(=O)(=O)N(Cc2nc(-c3ccc(C)cc3)no2)C2CCCCC2)cc1	7.3µM*	·	·	·	8.2µM*	-19%
CC1=C(C)CS(=O)N(S(=O)(=O)c2ccccc2)C1 (stereo unspecified)	10µM*	-50*	?	?	23µM*	-19%
Cc1nn(-c2ccccc2)c(C)c1/C=N/n1c(-c2ccncc2)n[nH]c1=S	-19%	0	-8%	-18%	-3%	?
CC(NC(=O)c1ccco1)c1nc(-c2ccccc2)no1 (stereo unspecified)	-27%	-5	25%	2%	-11%	-2%
CCCNC(=O)N1CCCCCNC(=O)[C@@H]2CCCC[C@@H]21	·	·	·	·	·	10%
C[C@@H]1CN([C@@H](C)CO)C(=O)c2c(c3ccccc3n2C)-c2ccccc2CO[C@H]1CN(C)C(=O)[C@H](Cc1ccccc1)N(C)C	21µM*	-11	?	-25%	?	-10%
COc1ccc(/C=N/NC(=O)CC#N)cc1Oc1nc(Cl)ncc1F	?	6	12%	1%	1%	0%
Cc1nn2c([nH]c(=O)c3ccccc32)c1C=O	-2%	10	18µM*	?	?	-12%
Cc1ccc(CN2C(=O)C(Cc3ccccc3)Nc3ncnc(N4CCCCC4)c32)cc1 (stereo unspecified)	?	-19	-1%	-4%	18µM*	-15%
COC(=O)C(=C/C=C/c1ccccc1)C(=O)OC	·	·	·	·	·	-15%
O=C(NNC(=O)C(c1ccccc1)c1ccccc1)c1ccccc1O	?	49	-16%	?	18µM*	-19%
CCc1ccc(NC(=O)COC(=O)C2(c3ccc(Cl)cc3)CCCC2)cc1	21µM*	9	-6%	-17%	21µM*	-18%
O=C(O)CC(c1ccncc1)c1c[nH]c2ccccc12 (stereo unspecified)	·	·	·	·	·	3.5µM*
